DT40 TDP1 CPT = qHTS for Inhibitors of human tyrosyl-DNA phosphodiesterase 1 (TDP1): qHTS in cells in presence of CPT | Potency, µM (highest dose often 46.2 µM), hits mostly inhibitors | chicken DT40 Tdp1-/-;hTDP1 cells + 20 nM CPT, ATP luminescence, 48 h | 12% of 420,000 active | AID 686979, 2013; also: nearly all actives have a fitted effect of over 55% in size
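Cell growth measured by CellTiter-Glo luminescence after a minimum 48 h, 37 C compound exposure with 20 nM CPT in Tdp1-knockout DT40 cells stably expressing hTDP1, seeded 400/well; qHTS titration format.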
LDHA inh = qHTS assay for inhibitors of human lactate dehydrogenase | 0.15% of 480,000 active | activity change, % (values are at about 110 or 230 µM) | L-lactate dehydrogenase A chain (Homo sapiens), P00338 | purified LDHA, NADH/diaphorase-resazurin fluorescence; stronger effect = lower value; in the data active = activity change below about -30%; inconclusive = mostly about -25% to -30%
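LDH5 2 nM; NADH 0.06 mM, pyruvate 0.2 mM; 200 mM Tris pH 7.4, EDTA, Tween-20; 5 min RT. Detection: diaphorase 0.133 mg/mL + resazurin 37 µM, fluorescence ex540/em590 at 0 and 20 min; normalized to enzyme-free and DMSO wells.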
RORgamma inh = qHTS for inhibitors of ROR gamma transcriptional activity | Nuclear receptor ROR-gamma (Mus musculus), P51450 | Drosophila S2 Gal4-RORgamma UAS-luciferase reporter, 20 h | Potency, µM (highest dose often 53.6 µM), hits mostly inhibitors | 5.4% of 310,000 active; also: nearly all actives have a fitted effect of over 60% in size
Target sequence (P51450 whole entry, looked up, the tested form may be a part): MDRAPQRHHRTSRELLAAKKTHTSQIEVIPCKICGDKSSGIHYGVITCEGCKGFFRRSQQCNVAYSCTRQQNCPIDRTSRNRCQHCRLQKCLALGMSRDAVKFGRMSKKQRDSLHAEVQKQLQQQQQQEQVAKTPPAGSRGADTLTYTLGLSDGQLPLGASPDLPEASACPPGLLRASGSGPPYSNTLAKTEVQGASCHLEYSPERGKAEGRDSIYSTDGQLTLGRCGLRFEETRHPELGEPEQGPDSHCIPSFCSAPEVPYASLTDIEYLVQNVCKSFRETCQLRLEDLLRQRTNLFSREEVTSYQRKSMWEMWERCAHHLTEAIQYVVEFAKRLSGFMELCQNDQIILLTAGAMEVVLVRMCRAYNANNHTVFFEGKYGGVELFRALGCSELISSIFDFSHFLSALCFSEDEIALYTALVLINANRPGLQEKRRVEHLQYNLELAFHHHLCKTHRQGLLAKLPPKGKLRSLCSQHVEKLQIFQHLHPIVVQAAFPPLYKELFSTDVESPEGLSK
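In this cell-based reporter format, copper sulfate (700 uM final) drives Gal4–ROR gamma fusion expression from a metallothionein promoter in Drosophila Schneider cells; compounds preincubated 1 hr, reporter read after 20 hr at ambient temperature.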
IL-1B inflam inh = qHTS for Inhibitors of Inflammasome Signaling: IL-1-beta AlphaLISA Primary Screen | THP-1 LPS/ATP IL-1B secretion, AlphaLISA, 16 h; stronger effect = lower value | activity change, % at 57.5 µM | 4.7% of 360,000 active | AID 743279, 2014; in the data active = activity change below about -50%; inconclusive = mostly about -30% to -49%
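THP-1 cells pretreated 1 hr with compounds (up to 57.5 uM final), then stimulated with LPS (250 ng/mL final) plus ATP (1.25 mM final); secreted IL-1B measured by AlphaLISA after 16 hr, decreased signal indicating inhibition.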
Gal4-VP16 FLuc = VP16 counterscreen qHTS for inhibitors of ROR gamma transcriptional activity; AID 2546, 2010; Potency, µM (series often up to 53.6 µM), usual class: inhibitors; 3.5% of 310,000 active; Drosophila S2 Gal4-VP16 UAS-luciferase, luminescence, 20 h;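 also: Gal4-VP16 expression switched on by copper sulfate through the metallothionein promoter; nearly all actives have a fitted effect of over 50% in size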
TDP1 cell noCPT = qHTS for Inhibitors of human tyrosyl-DNA phosphodiesterase 1 (TDP1): qHTS in cells in absence of CPT | DT40 Tdp1-/- hTDP1 cells, no CPT, ATP luminescence, 48 h | Potency, µM (highest dose often 46.2 µM), hits mostly inhibitors | 15% of 420,000 active; also: nearly all actives have a fitted effect of over 55% in size
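Chicken DT40 Tdp1-/- cells stably complemented with human TDP1 were seeded at 400 cells/well with DMSO in place of 20 nM camptothecin. After compound pinning, cells grew at least 48 hr at 37 °C; viability read by CellTiter-Glo luminescence.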
Large screens that a line does not name were inactive. Sampled rows, rich in hits. Any-hit rate of the full collection: about 18%. Unless noted, calls follow the shape of the dose curve; as a rule, active = well fitted curve in the direction sought with a large enough effect; inconclusive = small, poorly fitted or top-dose-only effect, or another doubt; inactive = no such curve, though single readings can be large; an effect the other way counts as inactive or inconclusive.

CCCn1c(=O)c2ccccc2n2c(Sc3nnnn3-c3ccccc3)nnc12	DT40 TDP1 CPT inconclusive, TDP1 cell noCPT 23µM
O=C(O)C(c1c[nH]c2cc(Br)ccc12)N1CCN(c2nsc3ccccc23)CC1 (stereo unspecified)	none (no result: DT40 TDP1 CPT, RORgamma inh, IL-1B inflam inh, Gal4-VP16 FLuc, TDP1 cell noCPT)
O=C(NC(c1ccccc1)c1ccccc1)c1cc2ccccc2oc1=O	none (no result: DT40 TDP1 CPT, RORgamma inh, IL-1B inflam inh, Gal4-VP16 FLuc, TDP1 cell noCPT)
COc1ccc(NC(=O)c2cc(-c3ccccc3Cl)on2)cc1OC	none
Cc1cccnc1CN1CCN(Cc2nc(Cc3cccc(F)c3)no2)CC1	RORgamma inh 13µM
O=C(CSCc1cccc(CSCC(=O)Nc2ccc3ccccc3c2)n1)Nc1ccc2ccccc2c1	DT40 TDP1 CPT inconclusive, TDP1 cell noCPT 15µM
CN(C)CCN(CCc1ccccc1)C(=O)Nc1cccnc1	none (no result: DT40 TDP1 CPT, RORgamma inh, IL-1B inflam inh, Gal4-VP16 FLuc, TDP1 cell noCPT)
C#CCOCCOCCOCCNc1nc(N2CCN(C(=O)CCCCCCCCCCNC(=O)[C@@H](CCSC)n3cc(CCO)nn3)CC2)nc(N2CCN(C(=O)CCCCCCCCCCNC(=O)[C@H](CCC(=O)O)n3cc(CCCCCN)nn3)CC2)n1	IL-1B inflam inh -53 (no result: RORgamma inh, Gal4-VP16 FLuc)
CCOC(=O)c1c(C)[nH]c(C(=O)CSc2nc(C)cc(C)n2)c1C	DT40 TDP1 CPT 14.6µM, TDP1 cell noCPT 20.6µM
COCCN(Cc1ccccc1)C(=O)Cc1ccc(OC)c(S(=O)(=O)N2CCOCC2)c1	TDP1 cell noCPT inconclusive (no result: RORgamma inh, Gal4-VP16 FLuc)
CCOc1ccc(NC(=S)N2CCCC2)cc1	none
Cc1snnc1C(=O)NC(=S)Nc1ccccc1	RORgamma inh 4.5µM, Gal4-VP16 FLuc 5.6µM, TDP1 cell noCPT 13µM
Nc1nc(-c2cccc(NS(=O)(=O)c3ccccc3)c2)cs1	DT40 TDP1 CPT inconclusive, RORgamma inh inconclusive, Gal4-VP16 FLuc 17.8µM, TDP1 cell noCPT inconclusive
CCN(CC)S(=O)(=O)c1ccc(NCC2COc3ccccc3O2)c([N+](=O)[O-])c1 (stereo unspecified)	DT40 TDP1 CPT 16.4µM, RORgamma inh inconclusive, TDP1 cell noCPT 23.1µM
Cc1ccc2c(Cl)cc(Cl)c(OCC(=O)NC(=O)NC(C)(C)C)c2n1	none (no result: DT40 TDP1 CPT, RORgamma inh, IL-1B inflam inh, Gal4-VP16 FLuc, TDP1 cell noCPT)
Fc1ccc(NC(=S)Nc2ccccc2Cl)cc1	RORgamma inh inconclusive, TDP1 cell noCPT inconclusive
C/C=C\C=C\C(=O)Nc1cccc(C2=NOC3(C2)C[C@H](C(N)=O)N(C(=O)c2ccccc2C(=O)c2ccccc2)C3)c1 (stereo partly specified)	DT40 TDP1 CPT inconclusive, TDP1 cell noCPT 16µM
COc1ccc(CC(=O)Nc2ccncc2Cl)cc1	DT40 TDP1 CPT 4.61µM, TDP1 cell noCPT 1.84µM
Cc1cc(C=O)cc(C)c1OCc1ccccn1	none (no result: DT40 TDP1 CPT, RORgamma inh, IL-1B inflam inh, Gal4-VP16 FLuc, TDP1 cell noCPT)
O=S(=O)(Nc1cccc2cccnc12)c1ccc(Br)cc1	RORgamma inh 0.56µM, Gal4-VP16 FLuc 1.3µM (no result: DT40 TDP1 CPT, LDHA inh, IL-1B inflam inh, TDP1 cell noCPT)
CC(=O)N1N=C(c2ccccc2)OC12CCCC2	none
CCN(CC)S(=O)(=O)c1cccc(N=Nc2sc(N)nc2C)c1	DT40 TDP1 CPT inconclusive
CCOc1ccc2nc(NC(=O)c3nc(SCC)ncc3Cl)sc2c1	none (no result: DT40 TDP1 CPT, RORgamma inh, IL-1B inflam inh, Gal4-VP16 FLuc, TDP1 cell noCPT)
O=C(CSc1nc2ccc(Nc3nc(N4CCOCC4)nc(N4CCOCC4)n3)cc2s1)Nc1ccccc1Cl	DT40 TDP1 CPT 20.6µM, RORgamma inh inconclusive, Gal4-VP16 FLuc inconclusive, TDP1 cell noCPT inconclusive
CCOc1ccc2nc(NS(=O)(=O)Cc3ccccc3)sc2c1	DT40 TDP1 CPT 3.3µM, TDP1 cell noCPT 4.6µM

Screens (PubChem)
